Results on 5 molecules are retold here after publication PMC11062922 (Nature Chemical Biology, 2023).

The structures appear in SMILES notation. Like-named read-outs stand apart in the source and are kept apart here.

One assay concerns CSNK2A1;CSNK2A3. Details: species or system human, MV4-11 + K-562 + COLO205 + SK-N-BE2 + OVCAR-8. Conditions: read-out: apparent Kd, compound concentrations: 100 nM and 1000 nM (sheet 'Samples'), n = 1.
The subject of another assay is CSNK2A2. Details: species or system human, MV4-11 + K-562 + COLO205 + SK-N-BE2 + OVCAR-8. Conditions: read-out: apparent Kd, compound concentrations: 100 nM and 1000 nM (sheet 'Samples'), n = 1.
The subject of assay [1] is PKN3. Details: species or system human, MV4-11 + K-562 + COLO205 + SK-N-BE2 + OVCAR-8. Conditions: read-out: apparent Kd, compound concentrations: 100 nM and 1000 nM (sheet 'Samples'), n = 1.
The target in another assay is Q6ZSR9 (human, UniProt Q6ZSR9). Details: species or system MV4-11 + K-562 + COLO205 + SK-N-BE2 + OVCAR-8. Conditions: read-out: apparent Kd, compound concentrations: 100 nM and 1000 nM (sheet 'Samples'), n = 1.
The test system of assay [2] is PKN3. Conditions: hek293t cells.
In the next assay the test system is AAK1. Details: species or system human, MV4-11 + K-562 + COLO205 + SK-N-BE2 + OVCAR-8. Conditions: read-out: apparent Kd; compound concentrations: 100 nM and 1000 nM (sheet 'Samples'), CATDS: 1.0489274011292E-2; n = 1.
The next assay has as its system BMP2K. Details: species or system human, MV4-11 + K-562 + COLO205 + SK-N-BE2 + OVCAR-8. Conditions: read-out: apparent Kd; compound concentrations: 100 nM and 1000 nM (sheet 'Samples'), CATDS: 9.7460630022759408E-3; n = 1.
A further assay has as its system CLK1. Details: species or system human, MV4-11 + K-562 + COLO205 + SK-N-BE2 + OVCAR-8. Conditions: read-out: apparent Kd; compound concentrations: 100 nM and 1000 nM (sheet 'Samples'), CATDS: 1.6853937375741E-2; n = 1.
Another assay relates to CLK4. Details: species or system human, MV4-11 + K-562 + COLO205 + SK-N-BE2 + OVCAR-8. Particulars: read-out: apparent Kd; compound concentrations: 100 nM and 1000 nM (sheet 'Samples'), CATDS: 1.78351826711012E-2; n = 1.
A further assay concerns FLT4. Details: species or system human, MV4-11 + K-562 + COLO205 + SK-N-BE2 + OVCAR-8. Conditions: read-out: apparent Kd; compound concentrations: 100 nM and 1000 nM (sheet 'Samples'), CATDS: 6.1594984322683802E-2; n = 1.
Another assay has as its system GAK. Details: species or system human, MV4-11 + K-562 + COLO205 + SK-N-BE2 + OVCAR-8. Conditions: read-out: apparent Kd; compound concentrations: 100 nM and 1000 nM (sheet 'Samples'), CATDS: 7.1387437274862903E-3; n = 1.
In another assay the test system is GSK3A. Details: species or system human, MV4-11 + K-562 + COLO205 + SK-N-BE2 + OVCAR-8. Conditions: read-out: apparent Kd; compound concentrations: 100 nM and 1000 nM (sheet 'Samples'), CATDS: 2.2002232250464899E-2; n = 1.
Another assay concerns GSK3B. Details: species or system human, MV4-11 + K-562 + COLO205 + SK-N-BE2 + OVCAR-8. Particulars: read-out: apparent Kd; compound concentrations: 100 nM and 1000 nM (sheet 'Samples'), CATDS: 2.1185466534455601E-2; n = 1.
For another assay, the system named is MELK. Details: species or system human, MV4-11 + K-562 + COLO205 + SK-N-BE2 + OVCAR-8. Particulars: read-out: apparent Kd; compound concentrations: 100 nM and 1000 nM (sheet 'Samples'), CATDS: 6.9590061702447499E-3; n = 1.
A further assay has as its system NUAK1. Details: species or system human, MV4-11 + K-562 + COLO205 + SK-N-BE2 + OVCAR-8. Particulars: read-out: apparent Kd; compound concentrations: 100 nM and 1000 nM (sheet 'Samples'), CATDS: 1.9495800971078701E-2; n = 1.
For a further assay, the system named is PAK4. Details: species or system human, MV4-11 + K-562 + COLO205 + SK-N-BE2 + OVCAR-8. Conditions: read-out: apparent Kd; compound concentrations: 100 nM and 1000 nM (sheet 'Samples'), CATDS: 1.03985583586522E-2; n = 1.
The next assay deals with PRKAG1. Details: species or system human, MV4-11 + K-562 + COLO205 + SK-N-BE2 + OVCAR-8. Conditions: read-out: apparent Kd; compound concentrations: 100 nM and 1000 nM (sheet 'Samples'), CATDS: 1.48267658268137E-2; n = 1.
Another assay concerns RET. Details: species or system human, MV4-11 + K-562 + COLO205 + SK-N-BE2 + OVCAR-8. Particulars: read-out: apparent Kd; compound concentrations: 100 nM and 1000 nM (sheet 'Samples'), CATDS: 1.6777420038619099E-2; n = 1.
The subject of the next assay is SIK2. Details: species or system human, MV4-11 + K-562 + COLO205 + SK-N-BE2 + OVCAR-8. Conditions: read-out: apparent Kd; compound concentrations: 100 nM and 1000 nM (sheet 'Samples'), CATDS: 3.5509703257123403E-2; n = 1.
Another assay concerns PKN1. Details: species or system human, MV4-11 + K-562 + COLO205 + SK-N-BE2 + OVCAR-8. Particulars: read-out: apparent Kd; compound concentrations: 100 nM and 1000 nM (sheet 'Samples'), CATDS: 0.15879588217707499; n = 1.
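Throughout, for IC50: NanoBRET target engagement in HEK293T cells transiently expressing full-length PKN3 with C-terminal NanoLuc, displacement of fluorescent tracer K5 (500 nM), BRET read after 2 h equilibration at 37 °C.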

Sequence of Q6ZSR9 (Q6ZSR9 whole entry, looked up): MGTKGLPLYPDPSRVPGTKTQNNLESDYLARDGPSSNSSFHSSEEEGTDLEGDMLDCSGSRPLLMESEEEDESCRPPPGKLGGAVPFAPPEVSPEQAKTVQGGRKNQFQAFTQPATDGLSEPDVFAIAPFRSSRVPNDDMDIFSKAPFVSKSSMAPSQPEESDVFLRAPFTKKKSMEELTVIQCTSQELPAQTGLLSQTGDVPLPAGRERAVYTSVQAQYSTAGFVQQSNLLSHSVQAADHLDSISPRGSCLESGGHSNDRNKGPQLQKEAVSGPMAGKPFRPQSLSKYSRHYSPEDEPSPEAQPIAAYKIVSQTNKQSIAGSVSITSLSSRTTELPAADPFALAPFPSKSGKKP

Regarding `CONC1=NC(=O)/C(=C/c2ccc3ncccc3c2)S1` [RO4613269-000], the potency estimated from few doses was 58.1 nM in the assay with CSNK2A1;CSNK2A3 (CATDS: 0.42776292921510001) and 56.8 nM with CSNK2A2 (CATDS: 0.433008345682735).
With `CCn1c(-c2nonc2N)nc2c(C#CC(C)(C)O)nc(CN3CCCC3)cc21` [GSK1000163A], the potency estimated from few doses in the assay with PKN3 [1] (CATDS: 0.30633787059967998) was 558 nM; in the assay with Q6ZSR9 (CATDS: 0.15882546471257), 2130 nM. Further, the IC50 was 6970 nM with PKN3 [2] (read-out: Average, SD, n = 4); 11100 nM with PKN3 [2] (read-out: Rep 1); 9200 nM in the assay with PKN3 [2] (read-out: Rep 2); 6130 nM with PKN3 [2] (read-out: Rep 3); 1430 nM in the assay on PKN3 [2] (read-out: Rep 4).
As to `Fc1ccc(-c2c(-c3ccncc3)[nH]c3cccnc23)cc1` [RO1153853-000], the potency estimated from few doses in the assay on PKN3 [1] (CATDS: 0.27237296502427) is 55.8 nM. For the same molecule, the IC50 in the assay with PKN3 [2] (read-out: Average, SD, n = 4) amounted to 2360 nM; in the assay on PKN3 [2] (read-out: Rep 1), 8030 nM; in the assay on PKN3 [2] (read-out: Rep 2), 951 nM; in the assay on PKN3 [2] (read-out: Rep 3) it was 164 nM; in the assay on PKN3 [2] (read-out: Rep 4), 295 nM.
As for `COc1ccc(Nc2ncc(C#N)c(Nc3ccccc3C(N)=O)n2)cc1N1CCN(C)CC1.Cl` [GSK1558669A], the potency estimated from few doses was 164 nM in the assay on AAK1; 204 nM with BMP2K; 52 nM in the assay with CLK1; 46.4 nM with CLK4; 15.7 nM with CSNK2A1;CSNK2A3 (CATDS: 3.32003717220812E-2); 7.02 nM in the assay with CSNK2A2 (CATDS: 5.84237607609163E-2). Moreover, the potency estimated from few doses with FLT4 is 6.55 nM; in the assay on GAK it was 650 nM; in the assay with GSK3A it was 31.1 nM; in the assay on GSK3B, 33.3 nM; with MELK it was 733 nM; in the assay with NUAK1 it was 39 nM. For the same molecule, the potency estimated from few doses was 168 nM in the assay with PAK4; 68.5 nM in the assay on PRKAG1; 121 nM with Q6ZSR9 (CATDS: 1.17172228407674E-2); 52.5 nM in the assay on RET; 14.1 nM in the assay with SIK2.
With `CCn1c(-c2nonc2N)nc2c(C#CCN)ncc(OCCCN)c21.O=C(O)C(F)(F)F` [GSK561866B], the potency estimated from few doses with PKN1 was 65.5 nM; in the assay on PKN3 [1] (CATDS: 0.49894757840635401), 5.21 nM. For the same molecule, the IC50 was determined as 7970 nM in the assay on PKN3 [2] (read-out: Average, SD, n = 4); 13000 nM with PKN3 [2] (read-out: Rep 1); 11200 nM in the assay with PKN3 [2] (read-out: Rep 2); 4910 nM in the assay with PKN3 [2] (read-out: Rep 3); 2820 nM with PKN3 [2] (read-out: Rep 4).
